# Screening data: PubChem BioAssay, National Center for Advancing Translational Sciences (NCATS)
# VACV mCherry inh: vaccinia inhibition (mCherry reporter) | 0.63% of 310,000 active | AID 720579 | Vaccinia virus mCherry reporter infection, fluorescence | Potency, µM (top dose mostly 36.5 µM), inactives show at the top dose activity change, negative = inhibition, usual class: inhibitors; calls by dose curve; tested in A549 cells; further: nearly all actives have a fitted effect of over 35% in size
# FMDV inh: blocks foot and mouth disease virus; FMDV antiviral cell-based qHTS; Potency, µM (series often up to 57.9 µM), without a hit: at the highest dose activity change, negative = inhibition, actives largely listed as inhibitors; 1.2% of 410,000 active; AID 1159524; calls by dose curve; tested in HEK293T cells; further: read-out not given here; nearly all actives have a fitted effect of over 45% in size
# Giardia FBPA inh: inhibitors of Giardia lamblia fructose-1,6-bisphosphate aldolase; A8B2U2; purified Giardia FBPA; 0.71% of 290,000 active; Potency, µM (top dose mostly 59.6 µM), for the others: top-dose activity, negative = inhibition, usual class: inhibitors; active means well fitted inhibition curve with a large enough effect; inconclusive means small, poorly fitted or top-dose-only effect, or effect the other way; further: nearly all actives have a fitted effect of over 55% in size
# Target sequence (A8B2U2 whole entry, looked up): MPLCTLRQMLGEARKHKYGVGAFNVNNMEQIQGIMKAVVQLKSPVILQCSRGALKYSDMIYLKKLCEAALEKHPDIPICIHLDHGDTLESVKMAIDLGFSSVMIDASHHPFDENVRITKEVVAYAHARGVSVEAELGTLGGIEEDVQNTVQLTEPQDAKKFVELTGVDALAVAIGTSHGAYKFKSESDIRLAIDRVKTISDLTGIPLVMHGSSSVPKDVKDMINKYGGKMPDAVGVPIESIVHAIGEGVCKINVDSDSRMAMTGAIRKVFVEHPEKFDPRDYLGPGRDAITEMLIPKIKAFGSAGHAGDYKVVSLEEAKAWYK
#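 40 nM FBPA preincubated 10 min at RT with compound (up to 57.5 uM final), then substrate plus GAPDH/TPI/NAD/arsenate coupling and diaphorase/resazurin added. Fluorescence read after 20 min at RT, 525/598 nm.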
# Vaccinia Venus: vaccinia inhibition (Venus reporter) | 0.46% of 330,000 active | Vaccinia virus Venus reporter expression, fluorescence | Potency, µM (highest dose often 36.5 µM), for the others: at the top dose activity change, negative = inhibition, most hits filed as inhibitors; calls by dose curve; tested in A549 cells; further: nearly all actives have a fitted effect of over 30% in size
# Numbers without * were called inactive; i = inactive; ? = inconclusive; nt = no result given; ! = not active in a repeat; [ ] = remark or other dose. Only some compounds are listed: those with a hit (about 2.2% of all), similar ones and a draw of the others. On the % scale 0 is the no-effect control and ±100 the full control effect; potency means the concentration at half of the fitted maximal effect.
SMILES,VACV mCherry inh,FMDV inh,Giardia FBPA inh,Vaccinia Venus
OC1(c2cccnc2)CCN(Cc2ccc3c(c2)CN(Cc2cccc(F)c2F)CCO3)CC1,-15.6%,-12.7%,nt,-1.6%
C[n+]1ccc(/C=C/c2ccc([N+](C)(C)C)cc2)c2ccccc21,i,nt,nt,458.1%
CCOC(=O)N1CCN(C(=O)CSc2nnc(-c3cccc(Cl)c3)o2)CC1,5.62µM*,-16.9%,0.8%,?
Cc1noc(C)c1CC(=O)NCC1Cc2cc(-c3cccc(OC(F)(F)F)c3)ccc2O1 (configuration not stated),-24.2%,-6.3%,nt,-16.1%
Cc1ccc(-n2nnnc2Sc2ccc(S(=O)(=O)NCCN(C)C)cc2[N+](=O)[O-])cc1,?,12.6µM*,-0.1%,11.2µM*
C#Cc1cccc(Nc2nc(NCc3ccccc3OC)nc3ccsc23)c1,?,31.6µM*,nt,?
CCC(C)Nc1nc(-c2cccc(OC)c2O)nc2ccccc12 (configuration not stated),?,28.2µM*,-17.5%,?
C=CC[C@]12CC=CC(=O)[C@@]1(O)O[C@H](c1ccc(OC)c(OC)c1)[C@H]2C,-21.9%,20µM*,nt,-19.1%
CCc1ccccc1N1C(=O)NC(=O)/C(=C\c2cc(C)n(C)c2C)C1=O,10µM*,-19.8%,-1.0%,-25.7%
CC1(C2CC2)NC(=O)N(CC(=O)N2CCN(c3cccc(C(F)(F)F)c3)CC2)C1=O (configuration not stated),-1.4%,35.5µM*,nt,-10.9%
Cc1ccc(C(=O)Nc2cccc(-c3nc(CNC(=O)c4ccc(F)cc4Cl)c(C)o3)c2)s1,?,26.0%,nt,?
O=C1NC(=O)C(=Cc2ccc(-c3cc(Cl)ccc3[N+](=O)[O-])o2)C(=O)N1,?,20µM*,-21.5%,4.2%
Cc1ccc(-c2nc(-c3ccccn3)no2)cc1,-18.2%,2.82µM*,6.1%,-14.4%
CCN(CC(=O)Nc1cc(Cl)ccc1C)C(=O)CCS(=O)(=O)c1ccc(Cl)cc1,11.2µM*,-21.8%,nt,?
Cc1ccc(C(=O)NNc2ncnc3c2cnn3C)cc1,-1.9%[7.34 µM],16.2%,-5.3%,-2.9%[7.34 µM]
CN1CCN(C(=S)c2ccc(OCC(=O)Nc3cccc(C(F)(F)F)c3)cc2)CC1,-18.8%[1.46 µM],20µM*,2.5%,?
COc1ccccc1CN1CCC(n2cc(C(=O)N3CCCCC3)nn2)CC1,-15.1%,-10.7%,nt,-11.1%
O=[N+]([O-])c1ccc2c(c1)S(=O)(=O)C=C2,nt,31.6µM*,-3.7%,nt
CCOC(=O)C[C@@H](CC(C)=O)C(=O)OCC,nt,nt,-1.1%[12.9 µM],nt
COc1ccc(Nc2nc(-c3ccc(C)cc3)nc3ccccc23)c(OC)c1,-14.8%,-8.9%,nt,-15.1%
O=C(Nc1nnc(-c2ccc3c(c2)CCCC3)o1)c1ccccc1Cl,?,5.1%,?,-29.0%
Cc1ccc(C)c(OC2=NS(=O)(=O)c3ccccc32)c1,-7.2%,35.5µM*,2.5%,5.4%
COC(=O)c1cc(C(=O)N2CCN(c3ccccc3OC)CC2)cc([N+](=O)[O-])c1,2.82µM*,-7.1%,-16.0%,-15.5%
CCN1/C(=C2\SC(=S)N(Cc3ccccc3)C2=O)Sc2ccccc21,-11.7%,2.8%,-5.0%,-11.2%
COc1cc(OC)c(OC)cc1CNC(=O)c1cccc(S(=O)(=O)N2CCc3ccccc3C2)c1,-13.6%,11.2µM*,nt,-29.1%
SMILES,VACV mCherry inh,FMDV inh,Giardia FBPA inh,Vaccinia Venus
COC(=O)c1c(OCC2CCCN(C)C2)cc(=O)n2c1CCN(Cc1ccc(OC)c(O)c1)CC2 (configuration not stated),-1.1%,-5.8%,nt,-3.0%
CCOC(=O)N1CCN(CC(=O)Nc2c(C(=O)OC)[nH]c3cc(C)ccc23)CC1,nt,?,1.3%,nt
C[C@H]1O[C@@H](OC2CC[C@]3(C=O)[C@H]4CC[C@]5(C)[C@@H](C6=CC(=O)OC6)CC[C@]5(O)[C@@H]4CC[C@]3(O)C2)CC2OC(C)(C)OC21 (some centres not stated),?,?,?,0.282µM*
CN1CCN(CCCN2c3ccccc3Sc3ccc(Cl)cc32)CC1,11.2µM*!,?,?,11.2µM*
COc1ccc(CCNC2=C(Cl)C(=O)N(CCc3ccccc3)C2=O)cc1OC,-17.2%,22.4µM*,-8.0%,-15.4%
Cc1ccc(CN2C(=O)CSCC2(C)C(=O)NCc2ccccc2)cc1 (configuration not stated),i,-23.3%,nt,-6.2%
C=CCOc1ccccc1CNc1ccc2c(c1)OCCO2,-25.5%,17.8µM*,?,-14.9%
Cc1c(/C=N/NC(=O)c2ccccc2O)c2ccccn2c1C(=O)c1ccc(F)cc1,?,25.1µM*,-17.4%,?
COc1ccc2[nH]c(CCc3nc4c(OC)c(OC)ccc4[nH]3)nc2c1OC,-11.5%,nt,nt,-10.6%
C=C1NN(C)C(=O)N1c1ccc(OC)cc1,-19.3%,nt,nt,-13.5%
COc1ccc2c(C)nc(Nc3nc(-c4ccccc4)cc(=O)[nH]3)nc2c1,?,-7.9%,-0.4%,3.98µM*
COC(=O)c1ccc([C@H]2CC(=O)O2)cc1,11.2µM*,-23.3%,8.8%,?
Cc1nc2c(c(=O)c3ccccc3n2C)c(=O)n1C1CCCCCC1,-16.1%,23.8%,5.7%,-14.3%
Cn1c(SCC(=O)NCc2ccco2)nnc1-c1ccc(NC(=O)c2ccccc2)cc1,-21.4%,nt,nt,-16.3%
O=C(Nc1nc(-c2ccc(S(=O)(=O)N3CCCCCC3)cc2)cs1)c1cccs1,-2.1%,10µM*,-8.4%,-29.9%
CC1(c2ccc3noc(-c4ccccc4)c3c2)OCCO1,nt,15.8µM*,-3.4%,-18.1%
COc1ccc(-n2c(=O)c(-c3ccccc3)nc3cnc(N4CCOCC4)nc32)cc1,nt,-2.0%,-5.9%,nt
COC(=O)c1ccccc1NC1=C/C(=N\S(=O)(=O)c2cccs2)c2ccccc2C1=O,?,2.51µM*,?,?
O=c1[nH]c(Nc2ccccc2Cl)cc2ccccc12,-13.5%,26.3%,nt,-20.3%
COc1cccc(CNc2ncnc3sc(C(=O)N4CC5CCC4C5)c(C)c23)c1OC (configuration not stated),-22.3%,2.4%,nt,-15.5%
N=c1c2c(-c3ccccc3)c(-c3ccccc3)n(Cc3ccccc3)c2ncn1CCCn1ccnc1,nt,-26.5%,1.8%,14.1µM*
COc1c(Cl)cc(Cl)cc1/C=C/C(=O)c1ccc(NC(=O)c2cccs2)cc1,11.2µM*,0.0%,1.9%,10µM*
Cc1ccccc1C(=O)N1CCc2c(cnc(C)c2CNC(=O)c2ccc3c(c2)OCO3)C1,1.4%,-16.1%,nt,0.5%
CN(CCO)C(=O)c1cn(C2CCN(Cc3cccc4ccccc34)CC2)nn1,-10.4%,-14.3%,nt,-6.4%
COc1ccc(NC(=O)c2c(N)no[n+]2[O-])cc1,-28.1%,44.3%,2.0%,-27.5%
COc1ccc(S(=O)(=O)N2CCN(c3nc(-c4ccccc4)nc4ccccc34)CC2)cc1,-10.6%,nt,nt,-18.3%
Cc1cnc(SCc2ccccn2)nc1C1CCCN(C(=O)c2ccc3c(c2)OCCO3)C1 (configuration not stated),-11.7%,-2.7%,nt,-5.7%
CCCCC1OC23CCCCC2C(C#N)(C(=N)O3)C1(C#N)C#N (configuration not stated),nt,25.1µM*,-26.1%,-14.6%
COc1ccc2[nH]cc(CCNc3nc(-c4ccc(N(C)C)cc4)nc4ccccc34)c2c1,nt,0.1%,-20.7%,nt
